# Active and inactive are the calls of the source.
# Tests used:
# Albumin (Bos taurus) = Albumin (Bos taurus) (UniProt P02769); assay: compounds binding labelled BSA control protein – biochemical, small-molecule microarray, Alexa647 label, 635/667 nm fluorescence, artefact control for SMM control protein annotation, profiling panel (AID 1118); conditions: BSA-A647 binding, fluorescence 635 nm, higher = more signal;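 note: score merges 667 nm emission intensity and signal-to-noise per printed compound spot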
# Chain of Albumin (Bos taurus) (P02769 whole entry, looked up): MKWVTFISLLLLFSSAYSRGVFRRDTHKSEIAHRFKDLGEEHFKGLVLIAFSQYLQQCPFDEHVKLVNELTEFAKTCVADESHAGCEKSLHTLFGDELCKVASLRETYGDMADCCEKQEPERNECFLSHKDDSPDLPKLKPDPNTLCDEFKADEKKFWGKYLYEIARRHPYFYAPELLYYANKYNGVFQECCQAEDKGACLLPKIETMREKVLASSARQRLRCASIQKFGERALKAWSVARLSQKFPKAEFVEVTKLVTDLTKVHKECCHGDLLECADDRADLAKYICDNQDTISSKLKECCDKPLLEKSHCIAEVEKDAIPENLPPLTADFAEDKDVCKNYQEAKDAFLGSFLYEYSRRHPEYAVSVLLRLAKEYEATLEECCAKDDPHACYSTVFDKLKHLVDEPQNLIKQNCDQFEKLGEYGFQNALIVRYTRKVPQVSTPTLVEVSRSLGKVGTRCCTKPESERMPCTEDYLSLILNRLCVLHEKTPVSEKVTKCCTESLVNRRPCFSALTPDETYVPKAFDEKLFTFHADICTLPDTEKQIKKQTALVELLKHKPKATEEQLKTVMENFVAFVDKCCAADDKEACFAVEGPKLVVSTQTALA
# [1] = probe aXIP binding to arrayed compounds – biochemical, NeuroSMM set, 635/667 nm fluorescence, primary screen (AID 1119); conditions: small-molecule microarray, higher = more signal, called active from +8 up or from −8 down;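 note: probe is the protein aXip251-270 applied at 1 µg/mL to compound-printed slides; binding of probe to printed compounds measured as 667 nm fluorescence plus signal to noise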
# [2] = probe aNOTCH3 binding on compound microarray – biochemical, small-molecule microarray, 635/667 nm fluorescence, primary screen (AID 1120); conditions: higher = more signal;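 note: probe is a biotin-tagged antibody raised against NOTCH3 rather than NOTCH3 protein; score merges spot fluorescence near 667 nm with spot signal to noise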
# [3] = probe aNOTCH2 binding on compound microarray – biochemical, small-molecule microarray, 635/667 nm fluorescence, primary screen (AID 1121); conditions: higher = more signal;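 note: score merges feature fluorescence read at 667 nm with its signal to noise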
# [4] = molecular target: Carbonic anhydrase 2 (Homo sapiens) (UniProt P00918); assay: compounds binding carbonic anhydrase 2 – biochemical, small-molecule microarray, Alexa647-labelled CAII, profiling panel (AID 1122); conditions: CAII-A647 binding fluorescence, higher = more signal
# [5] = COS7 lysate on small-molecule microarray, probe aHis, 635 nm (AID 1123); conditions: COS7 cell lysate, fluorescence, higher = more signal;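 note: z-score combines 667nm fluorescence intensity with signal-to-noise per printed compound spot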
# [6] = probe aLAP1 signal on lysate-treated microarray – cell lysate, small-molecule microarray, COS7 lysate, primary screen (AID 1124); conditions: probe aLAP1, fluorescence, higher = more signal;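 note: lysate comes from COS7 cells expressing LAP1 and is applied at 0.3 µg/mL; score merges spot fluorescence near 667 nm with signal-to-noise over triplicate slides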
# Sam68 (KHDRBS1) = assay: compounds binding KHDRBS1 protein – biochemical, small-molecule microarray, 635 nm fluorescence, primary screen (AID 1125); conditions: higher = more signal;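 note: score merges 667 nm channel intensity with signal to noise over triplicate slides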
# [7] = tested on: Chordin-like protein 2 (CHRDL2); assay: compounds binding chordin-like 2 – biochemical, small-molecule microarray, 635 nm fluorescence, primary screen (AID 1126); conditions: fluorescence 635 nm, higher = more signal;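 note: printed compound slides probed with Chrdl2 protein at 4 µg/mL for 1 h at 4 C; score merges 667 nm emission intensity with signal to noise over three replicate slides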
# [8] = molecular target: Concanavalin-A (Canavalia ensiformis) (UniProt P02866); assay: compounds binding concanavalin A lectin – biochemical, small-molecule microarray, Alexa647 label, 635 nm, artefact control for SMM control protein annotation, primary screen (AID 1127); conditions: ConA-A647 binding fluorescence, higher = more signal;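 note: z combines 667 nm emission intensity with signal-to-noise across three replicate slides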
# Chain of Concanavalin-A (Canavalia ensiformis) (P02866 whole entry, looked up): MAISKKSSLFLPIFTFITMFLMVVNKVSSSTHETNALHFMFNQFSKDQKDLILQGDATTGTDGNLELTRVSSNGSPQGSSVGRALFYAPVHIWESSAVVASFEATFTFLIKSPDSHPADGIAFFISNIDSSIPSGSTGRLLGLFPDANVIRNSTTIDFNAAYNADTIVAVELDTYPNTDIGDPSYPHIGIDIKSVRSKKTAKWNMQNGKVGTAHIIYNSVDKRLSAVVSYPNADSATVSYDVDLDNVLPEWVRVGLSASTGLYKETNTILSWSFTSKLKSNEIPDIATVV
# [9] = compounds binding Alexa647 anti-His antibody – biochemical, small-molecule microarray, 635 nm fluorescence, artefact control for SMM control protein annotation, primary screen (AID 1128); conditions: higher = more signal;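 note: score merges feature fluorescence with signal-to-noise for each printed compound spot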
# [10] = tested on: Human papillomavirus type 1a E7 protein (residues 1-88); assay: HPV1a E7 small-molecule binders, primary screen, biochemical, small-molecule microarray, residues 1-88, 635 nm (AID 1129); conditions: small-molecule microarray binding, fluorescence 635 nm; higher = more signal
# [11] = molecular target: Focal adhesion kinase 1 (Homo sapiens) (UniProt Q05397); assay: PTK2 protein binding on printed compound slides – biochemical, small-molecule microarray, 635/667 nm fluorescence, BSA, DTT, primary screen (AID 1130); conditions: 635 nm fluorescence, higher = more signal;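 note: composite of spot emission at 667 nm and signal to noise over triplicate slides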
# Chain of Focal adhesion kinase 1 (Homo sapiens) (Q05397 whole entry, looked up): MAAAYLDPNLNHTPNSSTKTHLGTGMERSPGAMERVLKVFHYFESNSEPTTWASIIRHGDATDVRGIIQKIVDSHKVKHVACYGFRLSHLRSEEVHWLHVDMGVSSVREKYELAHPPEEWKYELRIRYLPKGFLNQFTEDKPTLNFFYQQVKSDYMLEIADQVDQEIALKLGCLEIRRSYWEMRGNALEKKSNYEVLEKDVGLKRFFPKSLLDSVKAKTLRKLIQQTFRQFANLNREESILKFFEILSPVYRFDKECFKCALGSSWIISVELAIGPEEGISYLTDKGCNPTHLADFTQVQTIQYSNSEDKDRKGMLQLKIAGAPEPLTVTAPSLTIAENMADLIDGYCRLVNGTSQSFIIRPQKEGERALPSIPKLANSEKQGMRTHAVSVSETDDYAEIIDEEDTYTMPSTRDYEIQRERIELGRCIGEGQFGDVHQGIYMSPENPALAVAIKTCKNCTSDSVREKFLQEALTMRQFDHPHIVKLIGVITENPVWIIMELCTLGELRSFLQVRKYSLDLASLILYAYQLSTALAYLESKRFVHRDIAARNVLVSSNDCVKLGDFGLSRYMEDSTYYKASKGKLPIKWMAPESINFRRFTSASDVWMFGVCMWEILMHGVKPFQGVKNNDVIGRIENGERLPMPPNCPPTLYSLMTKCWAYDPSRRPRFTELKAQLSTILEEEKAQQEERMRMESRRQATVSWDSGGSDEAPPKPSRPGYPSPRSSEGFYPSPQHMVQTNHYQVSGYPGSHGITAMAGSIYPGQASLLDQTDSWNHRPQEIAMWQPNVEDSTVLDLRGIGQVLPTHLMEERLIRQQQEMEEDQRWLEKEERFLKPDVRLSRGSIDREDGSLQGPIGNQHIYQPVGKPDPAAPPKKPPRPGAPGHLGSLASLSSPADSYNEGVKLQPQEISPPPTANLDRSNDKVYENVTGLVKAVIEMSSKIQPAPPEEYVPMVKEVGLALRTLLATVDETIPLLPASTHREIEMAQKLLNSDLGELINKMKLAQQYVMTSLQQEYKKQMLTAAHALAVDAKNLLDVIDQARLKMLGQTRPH
# [12] = tested on: Fibrinogen (Alexa647-labelled); assay: Alexa647-fibrinogen binding to printed small molecules – biochemical, small-molecule microarray, 635/667 nm fluorescence, artefact control for SMM control-protein annotation, profiling panel (AID 1131); conditions: fibrinogen-A647 binding fluorescence, higher = more signal;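 note: z-score merges 667 nm fluorescence with per-spot signal-to-noise over triplicate slides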
# [13] = molecular target: Follistatin (Homo sapiens) (UniProt P19883); assay: FST protein binding to printed compounds – biochemical, small-molecule microarray, 635/667 nm fluorescence, primary screen (AID 1132); conditions: 635 nm fluorescence, higher = more signal
# Chain of Follistatin (Homo sapiens) (P19883 whole entry, looked up): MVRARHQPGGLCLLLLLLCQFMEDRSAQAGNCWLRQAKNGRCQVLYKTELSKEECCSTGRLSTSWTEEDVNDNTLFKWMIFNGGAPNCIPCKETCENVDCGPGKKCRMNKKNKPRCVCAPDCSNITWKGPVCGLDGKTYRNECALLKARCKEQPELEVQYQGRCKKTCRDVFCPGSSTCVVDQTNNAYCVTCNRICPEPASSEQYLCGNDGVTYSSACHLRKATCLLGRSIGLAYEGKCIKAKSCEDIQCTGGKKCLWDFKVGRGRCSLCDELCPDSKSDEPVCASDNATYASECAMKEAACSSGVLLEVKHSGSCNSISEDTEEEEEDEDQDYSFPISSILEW
# [14] = molecular target: Fibroblast growth factor 2 (Homo sapiens) (UniProt P09038); assay: basic fibroblast growth factor binding to printed compounds – biochemical, small-molecule microarray, 635/667 nm fluorescence, primary screen (AID 1133); conditions: FGF2, fluorescence 635/667, higher = more signal
# Chain of Fibroblast growth factor 2 (Homo sapiens) (P09038 whole entry, looked up): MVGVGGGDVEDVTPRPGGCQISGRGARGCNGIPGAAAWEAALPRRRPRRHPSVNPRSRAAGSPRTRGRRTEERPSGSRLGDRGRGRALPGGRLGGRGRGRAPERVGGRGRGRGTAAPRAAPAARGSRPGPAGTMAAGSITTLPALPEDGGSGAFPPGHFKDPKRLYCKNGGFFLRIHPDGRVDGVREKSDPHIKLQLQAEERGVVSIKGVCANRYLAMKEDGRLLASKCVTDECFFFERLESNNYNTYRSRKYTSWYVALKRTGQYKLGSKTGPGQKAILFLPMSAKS
# [15] = JC-1 mitochondrial potential readout, lung cancer cells – cell-based, A549, JC-1 fluorescence, basal, 24 h, 100 nL, profiling panel (AID 1138); conditions: higher = more signal;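 note: A549 lung adenocarcinoma cells under basal conditions with no added stimulus; test concentration not given here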
# Lefty1 = Lefty1 protein binding to printed compounds – biochemical, small-molecule microarray, 635/667 nm fluorescence, primary screen (AID 1139); conditions: fluorescence 635/667, higher = more signal
# [16] = tested on: wheat germ agglutinin (Triticum aestivum), Alexa647-labelled; assay: Alexa647-WGA lectin binding to printed small molecules – biochemical, small-molecule microarray, 635/667 nm fluorescence, artefact control for SMM control-protein annotation, profiling panel (AID 1140); conditions: WGA-A647 binding, 635 nm fluorescence, higher = more signal;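 note: score merges 667 nm feature emission with signal to noise over triplicate slides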
# [17] = molecular target: Luciferin 4-monooxygenase (Photinus pyralis) (UniProt P08659); assay: inhibition of purified Photinus pyralis luciferase – biochemical, luminescence, purified enzyme, 2006 set, primary screen (AID 1141); conditions: purified firefly luciferase, SteadyGlo luminescence, 30 min; higher = more signal, called active from +8 up or from −8 down;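 note: cell-free assay with purified firefly luciferase at 100 ng per well in PBS; test concentration not given here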
# Chain of Luciferin 4-monooxygenase (Photinus pyralis) (P08659 whole entry, looked up): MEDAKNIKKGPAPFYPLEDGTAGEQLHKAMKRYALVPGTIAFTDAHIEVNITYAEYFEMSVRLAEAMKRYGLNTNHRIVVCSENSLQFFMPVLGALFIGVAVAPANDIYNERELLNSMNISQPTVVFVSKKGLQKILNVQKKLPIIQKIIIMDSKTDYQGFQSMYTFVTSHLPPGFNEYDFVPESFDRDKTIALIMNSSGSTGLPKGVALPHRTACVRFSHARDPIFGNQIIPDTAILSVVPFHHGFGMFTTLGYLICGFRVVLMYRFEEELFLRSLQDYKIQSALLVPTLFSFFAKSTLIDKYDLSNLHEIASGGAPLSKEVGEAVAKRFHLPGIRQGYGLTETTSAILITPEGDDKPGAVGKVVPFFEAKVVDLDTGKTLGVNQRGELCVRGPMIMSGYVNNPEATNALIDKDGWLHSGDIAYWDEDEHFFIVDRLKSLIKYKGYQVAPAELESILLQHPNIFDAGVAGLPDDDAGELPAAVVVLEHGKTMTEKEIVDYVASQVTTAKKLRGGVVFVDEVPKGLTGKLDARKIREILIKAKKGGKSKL
SMILES,composite z-score (Albumin (Bos taurus)),composite Z-score [1],composite z-score [2],composite z-score [3],composite z-score [4],composite z-score [5],composite z-score [6],composite z-score (Sam68 (KHDRBS1)),composite z-score [7],composite z-score [8],composite z-score [9],composite z-score [10],composite z-score [11],composite z-score [12],composite z-score [13],composite z-score [14],z-score [15],composite z-score (Lefty1),composite z-score [16],z-score [17]
O=C1C=C[C@@H](O)[C@@H]2[C@@H]3C(=O)N(Cc4ccc5c(c4)OCO5)C(=O)[C@@H]3CC[C@@H]12,0.147,-0.88 (inactive),0.123,-0.0567,-0.137,0.163,0.129,0.627,0.761,0.748,0.314,0.867,0.185,0.546,0.382,0.569,-0.635,0.585,0.0599,-0.276 (inactive)
CC(=O)OC[C@H]1O[C@@H](ON=C2[C@H]3CCn4c(=O)n(-c5ccccc5)c(=O)n4[C@H]3[C@H](O)[C@@H]3O[C@H]23)[C@H](OC(C)=O)[C@@H](OC(C)=O)[C@@H]1OC(C)=O,0.0931,0.0029 (inactive),0.086,-0.186,0.541,1.09,0.0273,1.07,0.544,0.339,1.66,0.894,-0.144,0.8,0.419,0.431,0.188,0.413,0.169,0.939 (inactive)
O=C1[C@H]2[C@H]3[C@H](O)[C@H](O)CC(=NOC[C@@H](O)COCc4ccco4)[C@@H]3CC[C@H]2C(=O)N1Cc1ccc2c(c1)OCO2,0.29,0.564 (inactive),-0.127,-0.148,-0.307,-0.0845,0.123,0.275,1.54,-0.19,-0.133,-0.499,-0.347,-0.952,1.35,1.56,0.96,0.793,-0.63,-0.0365 (inactive)
COC(=O)[C@H](C)NC(=O)CCC1CC(OC(=O)NCc2ccc3c(c2)OCO3)CC2(CCCC(COC(=O)NCc3ccccc3)O2)O1 (stereo not given in full),-0.372,0.264 (inactive),-0.0072,-0.156,0.192,0.849,-0.0296,1.26,0.133,0.829,0.554,0.938,-0.0996,0.332,0.653,0.718,1.05,0.827,0.0082,0.464 (inactive)
COC(=O)[C@H](CCSC)NC(=O)CC=C[C@@H](C)CO,-0.245,-0.131 (inactive),-0.0651,-0.143,0.0952,1.42,-0.226,1.29,1.5,0.483,0.293,0.127,0.0533,-0.922,1.1,1.73,-1.08,1.6,-0.701,-0.08 (inactive)
CC(CCN1CCCCc2nc(C)c(C)cc21)=NO[C@H](C)c1cn([C@@H]2COC[C@H]2O)nn1,0.43,-1.61 (inactive),0.156,0.0097,0.616,0.298,0.0986,1.2,1.49,0.685,0.968,0.12,0.422,0.41,1.26,1.33,-0.624,1.38,-0.0522,1.05 (inactive)
CCN1C(=O)[C@H]2[C@H]3[C@H](O)[C@H](O)CC(=NOC[C@@H](O)[C@H]4O[C@@H]5OC(C)(C)O[C@@H]5[C@H]4O)[C@@H]3CC[C@H]2C1=O,0.0226,-0.485 (inactive),-0.299,-0.0662,0.343,0.324,-0.203,-0.0334,-0.736,-0.406,-0.072,-0.144,-0.212,-0.0432,0.387,0.383,-0.548,0.0533,-0.0038,-0.819 (inactive)
CC(CCN1CCCCc2nc(C)c(C)cc21)=NOC[C@@H](O)[C@H]1O[C@@H]2OC(C)(C)O[C@@H]2[C@H]1O,0.814,-0.379 (inactive),-0.0363,-0.166,-0.378,-0.461,-0.258,0.0948,1.16,-0.0142,3.04,-0.491,-0.319,1.01,0.416,0.937,-0.584,1,-0.163,0.766 (inactive)
CC(C)[C@@H](OCc1ccccc1)[C@H](C)C=NOC[C@@H](O)[C@H]1O[C@@H]2OC(C)(C)O[C@@H]2[C@H]1O,0.0762,0.528 (inactive),-0.0014,-0.147,-0.0043,0.223,0.614,0.574,0.314,1.07,2.33,0.387,0.137,0.941,0.214,0.635,-0.958,0.768,0.234,-0.587 (inactive)
COC(=O)[C@H](C)NC(=O)CCC1CC(OC(=O)NCc2ccc3c(c2)OCO3)CC2(CCCC(COC(=O)NCCCN3CCCC3=O)O2)O1 (stereo not given in full),0.328,0.3 (inactive),0.186,-0.293,0.167,0.639,0.261,1.26,0.826,0.872,0.23,1.03,0.174,0.861,0.602,1.42,-0.224,0.777,0.364,0.906 (inactive)
CC(C)=CCCC(C)=CCON=C1C[C@@H](O)[C@@H](O)[C@@H]2[C@@H]3C(=O)N(C4CCCCC4)C(=O)[C@@H]3CC[C@H]12,-0.207,1.59 (inactive),-0.0784,-0.164,0.106,0.0252,0.514,1.07,1.07,0.48,0.857,0.573,1.12,0.573,1.06,1.25,0.292,1.48,-0.0924,-0.0223 (inactive)

# Reference: PubChem BioAssay
